The full list was thinned out, with hits kept by preference.
HT1080-NT tox: qHTS for induction of synthetic lethality in tumor cells producing 2HG: qHTS for the HT-1080-NT fibrosarcoma cell line; HT-1080-NT fibrosarcoma viability, CellTiter-Glo ATP luminescence, 48 h; Potency, µM (titrated, usually from 46.1 µM), for inactives: at the highest dose activity, negative = less viability, most hits filed as cytotoxic; actives 1.6% (n = 360,000); AID 686970, 2013;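 further: NT is the 2HG producing partner of a matched IDH1 knockdown line; potency means the concentration at half of the fitted maximal effect; 0% = DMSO-treated cells and -100% = media-only wells without cells; nearly all actives have a fitted effect of over 55% in size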
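A 48-hour cytotoxicity screen used HT-1080-NT cells plated 2 hours before compound delivery. ATP-based CellTiter-Glo luminescence measured viability, normalized to DMSO and no-cell controls.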
HT1080 IDH1KD tx: qHTS for induction of synthetic lethality in tumor cells producing 2HG: qHTS for the HT-1080-IDH1KD cell line; Potency, µM (titrated, usually from 46.1 µM), for inactives: at the top dose activity, negative = toxicity, hits mostly cytotoxic; actives 2% (n = 360,000); HT-1080 IDH1 knockdown viability, ATP luminescence, 48 h;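 further: potency means the concentration at half of the fitted maximal effect; 0% = DMSO wells and -100% = cell-free medium wells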
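Luminescent ATP read-out (CellTiter-Glo, 10 min at room temperature) after 48 h compound exposure at 37 °C gave viability of IDH1-knockdown HT-1080 cells. Activity was normalised to DMSO and cell-free wells, then fitted as concentration-response curves.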
IL-1B inflam inh: qHTS for Inhibitors of Inflammasome Signaling: IL-1-beta AlphaLISA Primary Screen | THP-1 LPS/ATP IL-1B secretion, AlphaLISA, 16 h; active compounds read low | activity change, % at 57.5 µM | actives 4.7% (n = 360,000) | AID 743279, 2014; in the data active means activity change below about -50%; inconclusive means mostly about -30% to -49%
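THP-1 cells pretreated 1 hr with compounds (up to 57.5 uM final), then stimulated with LPS (250 ng/mL final) plus ATP (1.25 mM final); secreted IL-1B measured by AlphaLISA after 16 hr, decreased signal indicating inhibition.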
TDP1 cell CPT: qHTS for Inhibitors of human tyrosyl-DNA phosphodiesterase 1 (TDP1): qHTS in cells in presence of CPT; chicken DT40 Tdp1-/-;hTDP1 cells + 20 nM CPT, ATP luminescence, 48 h; Potency, µM (highest dose often 46.2 µM), for the others: at the top dose activity change, negative = growth inhibition, actives largely listed as inhibitors; actives 12% (n = 420,000); further: potency means the concentration at half of the fitted maximal effect; nearly all actives have a fitted effect of over 55% in size
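Chicken DT40 Tdp1-/- cells stably complemented with human TDP1 were seeded at 400 cells/well in medium containing 20 nM camptothecin, exposed to pin-transferred compounds, and grown at 37 °C for at least 48 hr. Viability was read as ATP luminescence.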
DT40 TDP1 no CPT: qHTS for Inhibitors of human tyrosyl-DNA phosphodiesterase 1 (TDP1): qHTS in cells in absence of CPT. Potency, µM (top dose mostly 46.2 µM), without a hit: at the highest dose activity change, negative = growth inhibition, most hits filed as inhibitors. DT40 Tdp1-/- hTDP1 cells, no CPT, ATP luminescence, 48 h. actives 15% (n = 420,000). AID 686978, 2013; further: potency means the concentration at half of the fitted maximal effect; nearly all actives have a fitted effect of over 55% in size
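Cells were dispensed at 400 per well, compounds added by pin tool, plates incubated ≥48 hr at 37 °C, then CellTiter-Glo added for 30 min at room temperature before luminescence reading. Line: DT40 Tdp1-/- complemented with hTDP1; camptothecin omitted.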
12-LOX inh: Primary qHTS assay for inhibitors of human arachidonate 12S-lipoxygenase (ALOX12): Round 2. Polyunsaturated fatty acid lipoxygenase ALOX12 (Homo sapiens), P18054. purified 12hLO, xylenol orange hydroperoxide absorbance. Potency, µM (highest dose often 108 µM), without a hit: at the top dose activity change, negative = inhibition, most hits filed as inhibitors. actives 1.1% (n = 580,000). AID 1671190, 2021; further: potency means the concentration at half of the fitted maximal effect
Target sequence (P18054 whole entry, looked up): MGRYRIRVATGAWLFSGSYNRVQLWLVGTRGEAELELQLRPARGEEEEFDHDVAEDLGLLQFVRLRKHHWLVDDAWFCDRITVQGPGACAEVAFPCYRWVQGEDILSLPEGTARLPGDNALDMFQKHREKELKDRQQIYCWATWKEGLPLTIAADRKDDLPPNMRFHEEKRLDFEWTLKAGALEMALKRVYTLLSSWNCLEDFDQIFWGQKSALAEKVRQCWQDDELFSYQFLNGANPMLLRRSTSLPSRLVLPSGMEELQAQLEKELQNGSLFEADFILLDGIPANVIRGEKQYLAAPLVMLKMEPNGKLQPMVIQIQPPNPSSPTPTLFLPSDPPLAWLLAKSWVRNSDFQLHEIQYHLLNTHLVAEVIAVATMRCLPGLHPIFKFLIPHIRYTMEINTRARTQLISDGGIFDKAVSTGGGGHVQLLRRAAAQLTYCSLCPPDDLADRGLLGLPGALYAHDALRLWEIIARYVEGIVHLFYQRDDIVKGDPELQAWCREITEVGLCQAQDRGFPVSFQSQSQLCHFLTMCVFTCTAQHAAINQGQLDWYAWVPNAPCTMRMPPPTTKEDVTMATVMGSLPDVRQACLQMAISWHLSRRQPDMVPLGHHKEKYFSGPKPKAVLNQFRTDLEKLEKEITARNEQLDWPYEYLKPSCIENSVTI
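Hydroperoxide product was detected by ferrous iron/xylenol orange as the 573 to 405 nm absorbance ratio. Arachidonic acid at 40 uM (final) was turned over for 30 min at room temperature by 150 nM human 12hLO, pH 7.0 Hepes buffer, after 15 min compound preincubation.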
* = called active by the depositor; i = inactive; ? = inconclusive; . = no result shown; [ ] = dose if it differs, or a comment. Unless noted, the call rests on the fitted dose curve; in most records, active means well fitted curve in the direction sought with a large enough effect; inconclusive means small, poorly fitted or top-dose-only effect, or another doubt; inactive means no such curve, though single readings can be large; an effect the other way counts as inactive or inconclusive. Unless noted, on the % scale 0 is the no-effect control and ±100 the full control effect.

SMILES	HT1080-NT tox	HT1080 IDH1KD tx	IL-1B inflam inh	TDP1 cell CPT	DT40 TDP1 no CPT	12-LOX inh
COc1cc(C)ccc1OCCCCOc1ccccc1C(C)=O	9.4%	-0.2%	8.3	1.84µM*	?	-5.0%
COC(=O)c1ccc(Cn2c(C)c(C(=O)NCc3ccc([N+](=O)[O-])cc3)sc2=O)o1	-0.1%	-22.5%	-2.5	?	?	-2.4%
CCCCC[C@@H](C)N1C[C@@H](COCc2ccccc2)Oc2cc(N3CCC[C@H]3C(N)=O)ccc2S1(=O)=O	?	?	-29.5	?	16.4µM*	-21.0%
COc1cc(N(C)C)ccc1C=c1c2ccccc2n2c1cc(-c1ccccc1)[n+]2C	?	11.6µM*	-99.7*	0.517µM*	0.366µM*	?
COc1ccccc1/C=C1\SC(=S)N(CCC(=O)NCCc2ccc(O)cc2)C1=O	?	?	-81.8*	?	16.4µM*	-7.2%
COc1ccc(OC)c(CN2C(=O)c3ccccc3C2c2nnnn2-c2ccc3c(c2)OCCO3)c1 (stereo unspecified)	?	?	68.0	6.51µM*	5.8µM*	-0.8%
CCCNC(=O)C(=O)Nc1ccc2c(c1)N(S(=O)(=O)c1cccs1)CCC2	?	?	20.1	14.6µM*	23.1µM*	-3.2%
O=C(NC(=S)Nn1cnnc1)c1ccc(F)cc1Cl	10.6%	4.3%	9.1	11.2%	1.1%	15.8µM*
CN(C)S(=O)(=O)c1cc(NC(=O)CN2CCc3sccc3C2c2ccccc2)ccc1Cl (stereo unspecified)	.	.	.	.	.	65.6%
CCCC(=O)Nc1oc2c(C)cccc2c(=O)c1-c1ccc(OC)c(OC)c1	.	.	.	.	.	-3.8%
Cc1cc(C(=O)CN2C(=O)C(=O)N(Cc3ccccc3)C2=O)c(C)n1-c1ccc2c(c1)OCCO2	?	?	24.8	14.6µM*	20.6µM*	?
O=Nc1c(O)n(Cc2ccccc2)c2ccccc12	-21.5%	-23.4%	-2.0	-2.7%	-1.4%	46.7%
Cc1cc(C)[n+](C)c2ccccc12	.	.	.	2.9%	-9.5%	.
CCOc1cccc2sc(NC(=O)CCS(=O)(=O)c3ccccc3)nc12	-4.1%	?	i	8.2µM*	8.2µM*	.
COC(=O)c1ccc(C2C(C#N)=C(C)NC3=C2C(=O)CC(C)(C)C3)cc1 (stereo unspecified)	1.8%	9.7%	23.0	-22.0%	-20.5%	-5.0%
COc1ccc(CCNc2cc(-c3ccccc3)nc3ncnn23)cc1	0.0%	-13.2%	-0.3	23.1µM*	?	-2.6%
CCS(=O)(=O)N1CCc2cc(C(=O)CSc3nnc(C4CC4)n3Cc3ccccc3)ccc21	.	.	.	.	.	19.1%
N#Cc1c(F)cccc1N1CCN(Cc2ccc3c(c2)OCO3)CC1	-21.5%	-19.7%	-13.6	16.4µM*	?	5.0%
N#CC(C(=O)/C=C/c1ccccc1)c1ccc(C(F)(F)F)cn1 (stereo unspecified)	.	.	.	.	.	39.2%
C[C@@H]1CN([C@@H](C)CO)S(=O)(=O)c2ccc(/C=C/c3ccccc3)cc2O[C@@H]1CN(C)Cc1ccc(C(=O)O)cc1	-4.4%	-14.0%	15.4	16.4µM*	20.6µM*	1.3%
COc1ccc2nc(N=NC3=C(O)CC(C)(C)CC3=O)sc2c1	-17.2%	?	140.8	5.17µM*	5.8µM*	-12.7%
Cn1nnnc1-c1cccc(NS(=O)(=O)c2ccc(F)c(F)c2)c1	.	.	.	.	.	6.8%
CNC(=O)N1CCCC1c1nc(C2CN(C(=O)c3cnccn3)C2)no1 (stereo unspecified)	.	.	.	.	.	35.7%
COc1ccc(CN2CCc3c(c(=O)n4ncc(C(=O)N5CCN(c6ccccc6OC)CC5)c4n3C)C2)cc1	.	.	.	16.4µM*	11.6µM*	-6.7%
CCOc1ccc(S(=O)(=O)n2c(C)nc3ccccc32)cc1	?	-27.6%	42.0	?	20.6µM*	?
SMILES	HT1080-NT tox	HT1080 IDH1KD tx	IL-1B inflam inh	TDP1 cell CPT	DT40 TDP1 no CPT	12-LOX inh
N#Cc1nc(-c2ccco2)oc1N1CCN(CC(=O)Nc2ccccc2-c2ccccc2)CC1	.	.	.	.	.	-3.5%
COc1ccccc1CNc1nc2ccccc2nc1NS(=O)(=O)c1cc(C)ccc1C	.	.	.	.	.	-0.9%
Cn1ncc(N2CCC(CNC(=O)CN3CCOCC3)C2)cc1=O (stereo unspecified)	.	.	.	.	.	4.9%
Cc1ccc(NC(=O)Cn2c(=O)n(-c3ccc(C)cc3)c(=O)c3ccc(C(=O)NCc4ccccc4Cl)cc32)cc1	.	.	.	7.31µM*	13µM*	-18.3%
c1ccc(-c2ccc(-c3nc(-c4ccccn4)no3)cc2)cc1	10µM*	12.6µM*	-3.9	11.6µM*	10.3µM*	2.4%
c1ccc(CCc2cn(C[C@H]3CC[C@@H]([C@@H]4CC[C@H](Cn5cc(CCc6ccccc6)nn5)O4)O3)nn2)cc1	2.5%	1.5%	-4.0	?	14.6µM*	4.5%
